# The full ranking holds about 3,700 sequences; the median of “z-score” is about 4, and the highest 2% start at about 8.4. The sample holds the highest values, similar sequences and a random draw of the others, so the mix is not that of the screen.
# What was measured:
# [1] = target: PU.1 (IVT) (UniProt P17947 1-270); assay: protein-binding microarray (PBM); 20 mM HEPES pH 7.9, 100 mM NaCl, 1 mM DTT, 0.2 mg/mL BSA, 0.02% Triton X-100, 2% milk, 0.4 mg/mL salmon testes DNA; 1 h; temperature not stated; high values mean tight binding; settings: dsDNA, one strand shown
# In short: (§1)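 PU.1, full-length and untagged, came from coupled human in vitro transcription/translation and was bound for 1 h to double-stranded DNA microarrays of 20-bp genomic sites and single-nucleotide variants in HEPES pH 7.9, 100 mM NaCl, 2% milk and salmon testes DNA. After antibody detection, the values were taken as z-scores of scanned fluorescence normalised by linear regression.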
# [2] = target: PU.1 (IVT) (UniProt P17947 1-270); assay: as above; settings: dsDNA, one strand shown; remark: listed apart in the source
# In short: as §1
Sequence,binding signal [1] [z-score],binding signal [2] [z-score]
GCCTAGCACGAAAACAGGAAGTGACTGTTGTGCTAGGTCTTGATTCGCTTGACGCTGCTG,8.08,–
GCCTAGCACGAAGAGAGGAAGTGAAATTGGTGCTAGGTCTTGATTCGCTTGACGCTGCTG,–,5.29
GCCTAGCACGAAATGAGGAAGTTGAGAGCGTGCTAGGTCTTGATTCGCTTGACGCTGCTG,8.36,–
GCCTAGCACGAAATGAGGAAGTTGGTGCTGTGCTAGGTCTTGATTCGCTTGACGCTGCTG,8.11,–
GCCTAGCACGAAATGAGGAAGTGTAAACAGTGCTAGGTCTTGATTCGCTTGACGCTGCTG,7.49,–
GCCTAGCACGAAAAGAGGAAATGAAATTGGTGCTAGGTCTTGATTCGCTTGACGCTGCTG,–,6.51
GCCTAGCACGAAATGAGGAAGTGATTAGGGTGCTAGGTCTTGATTCGCTTGACGCTGCTG,8.13,–
GCCTAGCACGAAAAGAGGAAATGAGAGAGGTGCTAGGTCTTGATTCGCTTGACGCTGCTG,–,5.36
GCCTAGCACGAAAAAAGGAAGTCAAATTGGTGCTAGGTCTTGATTCGCTTGACGCTGCTG,–,5.97
GCCTAGCACGAAAAGAGGAAGTGAAATTGGTGCTAGGTCTTGATTCGCTTGACGCTGCTG,8.72,–
GCCTAGCACGAAATGAGGAAGTACCTAAAGTGCTAGGTCTTGATTCGCTTGACGCTGCTG,8.71,–
GCCTAGCACGAAAAGAGGAAGTCAAATTGGTGCTAGGTCTTGATTCGCTTGACGCTGCTG,8.37,–
GCCTAGCACGAAGAGAGGAAGTCAAATTGGTGCTAGGTCTTGATTCGCTTGACGCTGCTG,–,4.29
GCCTAGCACGAAATAGGGAAGTGTGAGTTGTGCTAGGTCTTGATTCGCTTGACGCTGCTG,6.74,–
GCCTAGCACTGAGAGGGGAAGTGGCAGCTGTGCTAGGTCTTGATTCGCTTGACGCTGCTG,–,4.01
GCCTAGCACTGGAGGAGGAACTGAAATACGTGCTAGGTCTTGATTCGCTTGACGCTGCTG,2.94,–
GCCTAGCACTGAAAGGGGAAGTCAGATAGGTGCTAGGTCTTGATTCGCTTGACGCTGCTG,–,6.45
GCCTAGCACCAAATGAGGAACTGATGCGAGTGCTAGGTCTTGATTCGCTTGACGCTGCTG,6.15,–
GCCTAGCACCAAAGGAGGAACTGAAACCAGTGCTAGGTCTTGATTCGCTTGACGCTGCTG,–,3.2
GCCTAGCACTGAAAGGGGAAGTGGGTGCCGTGCTAGGTCTTGATTCGCTTGACGCTGCTG,–,6.37
GCCTAGCACCGAAAGGGGAAGTGCTAAGCGTGCTAGGTCTTGATTCGCTTGACGCTGCTG,6.82,–

Sequence,binding signal [1] [z-score],binding signal [2] [z-score]
GCCTAGCACGGAAAGAGGAAGTCAAATTGGTGCTAGGTCTTGATTCGCTTGACGCTGCTG,7.8,–
GCCTAGCACGAAAAGAGGAAGTCAAACTGGTGCTAGGTCTTGATTCGCTTGACGCTGCTG,7.89,–
GCCTAGCACGAAAAGAGGAAGTCAATTTGGTGCTAGGTCTTGATTCGCTTGACGCTGCTG,8.54,–
GCCTAGCACTACCCTTTAAAAATAGTTCAGTGCTAGGTCTTGATTCGCTTGACGCTGCTG,–,0.827
GCCTAGCACAGAGAGAGGAAGTGATTACAGTGCTAGGTCTTGATTCGCTTGACGCTGCTG,4.98,–
GCCTAGCACTTCAGGGGGAAGTACTGTGTGTGCTAGGTCTTGATTCGCTTGACGCTGCTG,–,3.94
GCCTAGCACCACAAGAGGAAGTCCCACAAGTGCTAGGTCTTGATTCGCTTGACGCTGCTG,–,3.93
GCCTAGCACTCCAGGAGGAACTACTGTGTGTGCTAGGTCTTGATTCGCTTGACGCTGCTG,2.59,–
GCCTAGCACAGAAAGAGGAACTGAAAAGTGTGCTAGGTCTTGATTCGCTTGACGCTGCTG,6.62,–
GCCTAGCACAGAGAGGGGAAGTGACTTGCGTGCTAGGTCTTGATTCGCTTGACGCTGCTG,4.95,–
GCCTAGCACAGAAAGAGGAAGTGACTTGCGTGCTAGGTCTTGATTCGCTTGACGCTGCTG,8.54,–
GCCTAGCACAGAAAGAGGAAGTCCTCTCTGTGCTAGGTCTTGATTCGCTTGACGCTGCTG,8.3,–
GCCTAGCACAGAGAGAGGAAGTGAAAGTAGTGCTAGGTCTTGATTCGCTTGACGCTGCTG,–,4.81
GCCTAGCACAGGAAGAGGAAGAGGAAGAAGTGCTAGGTCTTGATTCGCTTGACGCTGCTG,–,4.95
GCCTAGCACAGAAAGAGGAAGTAGATATTGTGCTAGGTCTTGATTCGCTTGACGCTGCTG,8.76,–
GCCTAGCACAGAGAGAGGAAGTGAGCTCTGTGCTAGGTCTTGATTCGCTTGACGCTGCTG,–,4.31
GCCTAGCACAGAAAGAGGAAGTGTAAAAAGTGCTAGGTCTTGATTCGCTTGACGCTGCTG,8.57,–
GCCTAGCACAGAAAGAGGAAGTTGGCTCTGTGCTAGGTCTTGATTCGCTTGACGCTGCTG,8.56,–
GCCTAGCACAGAAAGGGGAAGTGACTTGCGTGCTAGGTCTTGATTCGCTTGACGCTGCTG,8.13,–
GCCTAGCACACAGAGAGGAAGTAGATAAAGTGCTAGGTCTTGATTCGCTTGACGCTGCTG,–,4.75

# Source: paper PMC6451091, “NextPBM: a platform to study cell-specific transcription factor binding and cooperativity”
